108 molecules from PubChem BioAssay AID1671463 (Sanford-Burnham Center for Chemical Genomics, 2021) can be followed below.

In all, about 370,000 compounds went through this assay and about 520 (0.14%) were called active. Only a selection was taken, and actives are over-represented in it overall. A number with no mark means an inactive call. Rule as the data show it: active = activation above about 40%; inactive = the rest.

For this test, the target named is Atrial natriuretic peptide receptor 1 (Homo sapiens) (UniProt P16066). The experiment in a line: GC-A stimulated cGMP production enhancers – HEK293 GC-A cells, cGMP TR-FRET, EC30 ANP, primary screen (AID 1671463). Particulars: at 10 µM, active compounds read high, 0% at EC30 ANP, 100% saturating ANP.
Chain of Atrial natriuretic peptide receptor 1 (Homo sapiens) (P16066 whole entry, looked up): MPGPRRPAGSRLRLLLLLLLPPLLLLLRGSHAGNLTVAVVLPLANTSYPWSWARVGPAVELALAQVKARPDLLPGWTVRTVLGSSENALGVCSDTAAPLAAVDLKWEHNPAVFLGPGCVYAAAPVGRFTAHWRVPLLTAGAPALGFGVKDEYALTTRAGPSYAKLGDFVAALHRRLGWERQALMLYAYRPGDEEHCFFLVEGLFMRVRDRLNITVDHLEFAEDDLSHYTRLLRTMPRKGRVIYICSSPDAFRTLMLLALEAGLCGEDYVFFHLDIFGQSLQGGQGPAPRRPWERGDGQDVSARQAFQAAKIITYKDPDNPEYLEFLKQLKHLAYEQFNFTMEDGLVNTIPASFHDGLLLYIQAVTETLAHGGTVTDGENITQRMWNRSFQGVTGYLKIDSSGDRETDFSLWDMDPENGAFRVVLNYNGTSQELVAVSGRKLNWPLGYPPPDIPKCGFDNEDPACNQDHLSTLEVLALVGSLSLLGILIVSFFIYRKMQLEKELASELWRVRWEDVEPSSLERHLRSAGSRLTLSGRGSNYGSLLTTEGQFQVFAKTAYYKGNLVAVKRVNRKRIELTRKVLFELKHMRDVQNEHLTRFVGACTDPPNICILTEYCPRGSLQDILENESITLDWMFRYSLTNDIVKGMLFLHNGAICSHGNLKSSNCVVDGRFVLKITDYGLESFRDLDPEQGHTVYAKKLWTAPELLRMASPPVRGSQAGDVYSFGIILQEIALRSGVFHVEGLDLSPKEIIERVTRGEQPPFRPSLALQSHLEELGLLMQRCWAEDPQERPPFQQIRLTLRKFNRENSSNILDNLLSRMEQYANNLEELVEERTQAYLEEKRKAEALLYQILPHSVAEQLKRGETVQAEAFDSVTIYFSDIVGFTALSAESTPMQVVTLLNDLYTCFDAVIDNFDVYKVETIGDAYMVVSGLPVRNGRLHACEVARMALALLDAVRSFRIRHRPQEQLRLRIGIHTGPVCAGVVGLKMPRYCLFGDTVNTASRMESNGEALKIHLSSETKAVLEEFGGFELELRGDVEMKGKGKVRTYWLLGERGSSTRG
Regarding `[O-][n+]1c2c(nn1-c1ccc(Cl)c(Cl)c1)-c1nonc1CC2`, the activation is 9.72%.

`C[C@@H](Nc1nc(-c2ccccc2)nc2c1oc1ccccc12)C(=O)O`: the activation is -3.4%. Under `O=C(NCCc1ccccc1)c1c[nH]c2ccc(F)cc2c1=O` stands 1.93%; under `Cc1ccc(NS(=O)(=O)c2ccc(-c3coc(C)n3)cc2)c(C)c1`, 4.2%; under `C=CCOc1ccc(Cl)cc1CNCCCN1CCOCC1`, -6.85%. Under `CCCCS(=O)c1snnc1C` (stereo not drawn) stands 1.27%; under `CC(C)Oc1ccc(S(=O)(=O)N2CCOCC2)cc1NC(=O)C1CCCC1`, 0%. Under `O=[N+]([O-])c1ccc(CN2CC(N3CC=CC3)CS2(=O)=O)cc1` (stereo not drawn) stands 0.5%; under `Cc1noc(C)c1COc1cccc(C(=O)Nc2cccnc2)c1`, -4.16%; under `O=C(CSc1nc2ccccc2n1Cc1ccccc1)NNC(=S)Nc1ccccc1`, 0.91%.

In the case of `Cc1cccc(-n2ncc(Cl)c(Cl)c2=O)c1`, the activation is 40.6% (active). Turning to `CC(=O)Oc1c(C(=O)c2nnc(C)o2)c(=O)n(Cc2ccccc2)c2ccccc12`, the activation was -0.69%. In the case of `CC(NC(=O)COc1ccc(-c2ccccc2)cc1)C1CCCO1` (stereo not drawn), the activation was 3.26%.

As for `O=C(Nc1cc(S(=O)(=O)N2CCOCC2)ccc1OCC(F)(F)F)c1ccc(N2CCCC2=O)cc1`, the activation is -0.92%. Under `COC(=O)c1cn(C)c2ccc(S(=O)(=O)N3CC(C)CC(C)C3)cc2c1=O` (stereo not drawn) stands -6.76%; under `NC(N)=NCCCc1cn(CC(=O)N2CCNCC2)nn1`, -2.97%. The same measure for `O=C(CSc1nnc(-c2ccncc2)o1)NCc1ccc(Cl)cc1`: -2.38%; for `C[C@@H](O)c1nc2ccccc2n1N`: 1.42%. With `CS(=O)(=O)c1cccc(-c2ccc3nncn3c2)c1`, the activation is 4.9%. The same measure for `O=C1CCC(=O)N1CCOP1(=O)COc2ccccc2OC1`: 1.8%; for `CC1CN/C(=C\C(=O)c2ccc(Br)cc2)C(=O)N1` (stereo not drawn): 45.4% (active). The same measure for `Fc1ccc2c(c1)C(c1cccnc1)=NNC(c1cccs1)=N2`: -28.1%. The same measure for `COc1ccc(C2OC(=O)CC2C(=O)NC(C)C)cc1` (stereo not drawn): -0.27%; for `COCCCN1C(=O)C(=O)/C(=C(/O)c2ccc(S(=O)(=O)N3CCOCC3)cc2)C1c1ccc(F)cc1` (stereo not drawn): 1.53%; for `CC1CCN(CCCNC(=O)CN2C(=O)CSc3ccc(S(=O)(=O)N4CCCCC4)cc32)CC1`: 3.44%. Consider `Cc1ccc(S(=O)(=O)NNC(=S)NC(C)(C)C)cc1`, for which the activation is 4.04%.

Regarding `O=c1[nH]c2c(c(=O)n1-c1ccccc1)CCO2`, the activation was -0.17%. The same measure for `CCc1c(C)[nH]c(=S)c(C#N)c1C`: 2.4%; for `O=C(NCCCO)/C(=C\C=C\c1ccccc1)NC(=O)c1ccccc1Cl`: 1.06%. The same measure for `CCOc1c(Br)cc(/C=C2\C(=O)N(CCC#N)N=C2C)cc1OC`: 40.1% (active). Under `Cc1cc(C)nc(S/C=C/C(=O)c2ccccc2)n1` stands 43.5% (active); under `CC(C)(CNC(=O)Cc1ccc(Cl)cc1Cl)N1CCOCC1`, 1.34%; under `O=C(CCC1CCCN(Cc2ccc(O)c(Cl)c2)C1)NCc1ccccc1F` (stereo not drawn), 3.25%.

For `COc1ccc(N(CC(=O)NCC2CCCO2)C(=O)CCC(=O)Nc2nccs2)c(OC)c1` (stereo not drawn), the activation was 4.75%. Under `Cc1cc(C)nc(NC(=O)Nc2ccccc2C(F)(F)F)n1` stands 9.79%; under `COc1ccccc1CNC(=O)CSc1nc(=O)n(Cc2ccncc2)c2c1CCC2`, 2.8%; under `Cc1nc(N2CCCC2C(=O)O)c2oc3ccccc3c2n1` (stereo not drawn), -1.86%. In the case of `Cc1ccc(Cl)cc1NC(=O)COC(=O)C1CCCCC1`, the activation was 4.33%.

In the case of `CCNC(=O)N1CCN(S(=O)(=O)c2ccc3c(c2)OCCCO3)CC1`, the activation is -0.67%. Turning to `O=C(NCc1ccccc1)C(c1cccnc1)N(C(=O)c1csnn1)c1ccc(F)cc1` (stereo not drawn), the activation was 2.49%. Take `COC(=O)Nc1ccc(S(=O)(=O)N2CCN(CCN3C(=O)C4C5C=CC(C5)C4C3=O)CC2)cc1` (stereo not drawn): the activation was -1.89%. The same measure for `O=S(=O)(c1ccc(-c2ccccc2)cc1)N1CCCC1`: 0.74%; for `Cc1ccc(S(=O)(=O)N2C[C@@H]3CCCC[C@@H]3[C@@H](C)[C@H]2c2cn(Cc3ccccc3)c3ccc(F)cc23)cc1`: 3.1%; for `O=C(c1ccc(F)c(S(=O)(=O)N2CCOCC2)c1)N(CCc1ccccc1)Cc1ccccc1`: -3.51%. The same measure for `CC1(c2ccc3ccccc3c2)NC(=O)N(CC(N)=O)C1=O` (stereo not drawn): 3.94%. The same measure for `CC1(C)CC(N(Cc2ccccc2)C(=O)Cc2ccccc2)CCO1` (stereo not drawn): -16.2%.

`Cc1nc(CNc2ncnc3ccc(-c4ccc5c(c4)OCO5)cc23)cs1`: the activation was 5.54%. The same measure for `CCc1ccc(Oc2coc3cc(OC(=O)c4cc5ccccc5oc4=O)ccc3c2=O)cc1`: -3.3%. Regarding `COc1ccc2cc(C(=O)O)n(CC(=O)c3ccccc3)c2c1`, the activation is -0.02%. As to `COc1ccc(NC(=O)C(CC(C)C)NC(=O)C2CCC(C)CC2)cc1` (stereo not drawn), the activation was -0.39%. Under `O=C(CN1C2CCC1CC(NC(=O)C1CC1)C2)NCc1ccccc1` (stereo not drawn) stands 0.13%; under `CCC(=O)N1CCC(C)(C(=O)Nc2cc(OC)c(OC)c(OC)c2)C1` (stereo not drawn), 0.68%. The same measure for `Cc1cccc(Cn2c(N3CCN(c4ccccc4)CC3)nc3c2c(=O)n(C)c(=O)n3C)c1`: -29%; for `CCOc1ccc(-n2cnc3c(=O)[nH]c(N)nc32)cc1`: 23%; for `CCCSc1nsc(N)n1`: -1.07%.

For `Nc1c(N(CCO)C(=O)C2CCCCC2)c(=O)[nH]c(=O)n1Cc1ccccc1`, the activation is -4.4%. The same measure for `CCc1c(C)sc(NC(=O)OC)c1C(=O)N1CCOCC1`: 0.05%; for `CCCCN1C(=S)NC[C@@H]1C(C)CC` (stereo partly drawn): -0.8%; for `CCOC(=O)c1c(C)[nH]c(=S)c(C#N)c1-c1ccccc1`: 49.5% (active). The same measure for `CC(C)(C)C(=O)CCN1C(=O)C2(OCCO2)c2ccccc21`: 1.22%; for `O=C(NCCCN1CCCCCC1)c1ccc(N2CCCC2=O)cc1`: -0.43%. Regarding `COc1ccc(C(CC(=O)c2ccccc2)S(=O)(=O)c2ccccc2)cc1` (stereo not drawn), the activation is -10.5%. Under `O=C(NCCc1ccco1)c1nn(Cc2ccccc2)c(=O)c2ccccc12` stands 41.3% (active); under `C=CCN1C(=O)[C@@H](CC(=O)NCCCCc2ccccc2)[C@]2(C(=O)OCC)CCCCC/C=C/12`, 3.65%. Under `Cc1cc(NC(=O)CCC(=O)N(CC(=O)NCC2CCCO2)c2ccccc2)no1` (stereo not drawn) stands -2.42%; under `CC1CCC(N2CC(=O)N(Cc3ccc4c(c3)OCO4)C(c3ccc(F)cc3)C2=O)CC1` (stereo not drawn), -15.6%; under `CN(C)CCN=c1cc(-c2ccccc2)oc2ccc(Cl)cc12`, 1.39%. `CCOC(=O)N1CCN(C(=O)CSc2nnc(-c3c[nH]c4ccccc34)n2CCOC)CC1`: the activation is -1.3%. The same measure for `COCCN(Cc1ccccc1)C(=O)Cc1ccc(S(=O)(=O)N2CCOCC2)s1`: -2.49%. The same measure for `CCOc1ccc2nc(Cl)c(C3CC(c4ccccc4)=NN3C(=O)c3cccs3)cc2c1` (stereo not drawn): 1.83%. The same measure for `O=C1CC[C@@H](COc2ccc3[nH]cc(-c4ccccc4)c3c2-c2ccccc2)N1`: 2.69%; for `Cc1cccc(C(=O)Nc2ccccc2-c2nnn(CC(=O)Nc3ccc4c(c3)OCCO4)n2)c1`: -13.7%; for `O=C(CSc1nnc(-c2ccncc2)o1)Nc1cccc(Cl)c1`: -5.53%.

Turning to `Cc1ccc(S(=O)(=O)N2CCOCC2)cc1NC(=O)CSc1nnc(N)s1`, the activation was -4.98%. Take `CCC(=O)Nc1ccc(-c2ccc(N3CCCCC3)nn2)cc1`: the activation is 1.98%. Under `CCOC(=O)C(=O)N(Cc1ccccc1)c1ccccc1C(=O)Nc1cc(OC)ccc1OC` stands -11.8%. Turning to `COc1ccc(/C=C/CN2CCN(Cc3ccc(C)cc3)C(CCO)C2)cc1` (stereo not drawn), the activation was 0.4%. Under `COC(=O)Cc1ccc(OC(=O)C2CCN(S(=O)(=O)c3ccc(OC)c(OC)c3)CC2)cc1` stands 3.18%. With `Cc1nc(-c2ccc(Cl)cc2)sc1C(=O)CBr`, the activation was 49.9% (active).

For `CCc1c(-c2ccccc2OC)ncn1CCc1ccccc1OC`, the activation was -8.39%. Take `O=S(=O)(Nc1ccc(-c2ccc(N3CCOCC3)nn2)cc1)c1cc(Cl)ccc1Cl`: the activation was 0.58%. Under `COc1ccc(C2CC(c3cccc(OC)c3)=NN2c2ccc(S(N)(=O)=O)cc2)cc1` (stereo not drawn) stands 6.44%; under `COCc1c(C(=O)OCc2c(C)noc2C)oc2ccccc12`, 2.41%; under `O=C1CN(C(=O)c2ccccc2F)C(c2ccc(F)cc2)c2cc(F)ccc2N1` (stereo not drawn), -11%.

Consider `Fc1ccc(Nc2nnns2)cc1`, for which the activation is 3.58%. The same measure for `Cc1ccsc1C(=O)NCCc1ccco1`: 5.29%. Under `C=CCOc1ccc(/C=C2/C(=O)ON=C2C)cc1OCC` stands 41% (active); under `Cc1cc(NC(=O)CS(=O)(=O)c2cn(C)c3ccccc23)no1`, 1.25%. The same measure for `CN1CCC(=NNC(=O)CN(c2cccc(Cl)c2)S(C)(=O)=O)CC1`: 0.89%; for `C/C=C/c1ccc(OCCOc2ccc(C=O)cc2OC)c(OC)c1`: 3.2%; for `Cc1nc(-c2ccc(Cl)cc2)sc1C1(C)CC(c2ccc(Br)cc2)=NO1` (stereo not drawn): -0.28%.

Consider `O=C(/C=C/Sc1ncn[nH]1)c1ccc(Cl)cc1`, for which the activation is 64.8% (active). As to `CCOC(=O)CNc1nc(Cl)nc(Nc2ccccc2)n1`, the activation was -0.38%. For `O=C(OCC(=O)N1CCCC1)c1ccc(Cl)nc1`, the activation was -0.33%. Under `COC(=O)c1ccc(C2C3=C(Nc4nnnn42)c2ccccc2OC3)cc1` (stereo not drawn) stands 1.48%; under `COc1ccc(C2CC(c3ccccc3)=NN2C(=O)c2ccc(Cl)c([N+](=O)[O-])c2)cc1` (stereo not drawn), 69.5% (active); under `Cc1ccc(S(=O)(=O)CC(=O)NC(C)c2ccccc2)cc1` (stereo not drawn), 4.14%. `CC[C@H](C)[C@@H](C(=O)N1CCNCC1)n1cc([C@@H](N)Cc2ccc(O)cc2)nn1`: the activation is -0.45%.

Turning to `CN(C)CCn1c2c(c(SCC(=O)NCc3ccccc3)nc1=O)CCC2`, the activation was 3.93%. Under `C=CCOc1ccc(/C=N/n2cncn2)cc1OC` stands 7.58%; under `Cc1cccc(NC(=O)C2CCCN2S(=O)(=O)c2ccc(F)cc2)c1C` (stereo not drawn), 0.56%; under `COc1ccc([N+](=O)[O-])cc1NC(=O)CC1SC(=Nc2cccc(C)c2C)N(/N=C(\C)c2ccc(C)cc2)C1=O` (stereo not drawn), 0.41%.

Turning to `C#CCCN([C@H](C(=O)OC)C(C)C)S(=O)(=O)c1ccc(F)cc1Br`, the activation was -5.17%. The same measure for `CCOc1ccc(S(=O)(=O)N2CCC(c3ccccc3)CC2)cc1C(=O)O`: 0.54%. Under `COc1cc2c(cc1OC)/C(=C/C(=O)c1ccc(NC(C)=O)cc1)NCC2` stands 6.02%; under `c1coc(CCNc2ncnc3ccc(-c4ccc5c(c4)OCO5)cc23)c1`, 43.1% (active); under `CC(NC(=O)CCCC1CCCCC1)c1ccc(S(N)(=O)=O)cc1` (stereo not drawn), -4.53%. The same measure for `CC(=O)c1c(C)[nH]c(=S)c(C#N)c1-c1ccc(F)cc1`: 5.29%.
